# From PubChem BioAssay
# Active and inactive are the calls of the source.
# Tested on: not listed separately
# Assay: forskolin-driven CRE-LacZ activity in PC12 – cell-based, CRE-LacZ reporter, forskolin-stimulated, primary screen (AID 1146);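 also: PC12 cells with 6xCRE LacZ reporter stimulated by forskolin 10 µM; beta-galactosidase reporter signal reflecting CREB driven transcription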
# Conditions: luminescence, 4.5 h, higher = more signal, called active from +8 up or from −8 down
row,Compound,z-score
1,O=C1O[C@@H](c2ccccc2)[C@@H](c2ccccc2)N2[C@@H](c3ccc(OCCO)cc3)[C@]3(C(=O)Nc4ccc(C#CCCO)cc43)[C@@H](C(=O)NC[C@H](O)c3ccccc3)[C@H]12,0.119 (inactive)
2,O=C1[C@H]2C=C(Br)[C@H](C[C@@H]2OCCCCCCO)[C@@]12CO2,1.71 (inactive)
3,C=CCNC(=O)[C@@H]1[C@H]2C(=O)O[C@H](c3ccccc3)[C@H](c3ccccc3)N2[C@H](c2ccc(OCCO)cc2)[C@@]12C(=O)N(C(=O)OCCOC)c1ccc(C#CCNC(N)=O)cc12,-0.419 (inactive)
4,O=C1NC(=O)C2C1C=CC(C(O)c1ccc(I)cc1)N2Nc1ccccn1 (stereo unspecified),0.0542 (inactive)
5,COc1cc2c(cc1OC)CN(C(=O)[C@H]1[C@@H]3C(=O)O[C@@H](c4ccccc4)[C@@H](c4ccccc4)N3[C@@H](c3ccccc3OCCO)[C@]13C(=O)Nc1ccc(C#CCCO)cc13)CC2,1.64 (inactive)
6,C=CCC(OC(C)=O)[C@@H]1[C@@H](N(Cc2ccc(-c3cccc(C(F)(F)F)c3)o2)C(=O)c2cccc3ccccc23)c2cc(OCCCO)ccc2N1C(=O)Cc1ccc2ccccc2c1 (stereo partly specified),0.848 (inactive)
7,C=CCN1C(=O)[C@]2(O[C@H](CCO)[C@@H]([Si](C)(C)c3ccc(OC)cc3)[C@@H]2C)c2cc(N(C=O)c3ccccc3)ccc21,-3.14 (inactive)
8,COC(=O)c1c2oc(c1C(=O)OC)C(=O)NC1(CCCCC1)c1cn(nn1)C[C@H](Cc1ccccc1)NC(=O)N[C@H](CO)CC2,-0.696 (inactive)
9,CCN(CC)c1ccc(N2CC=CC34O[C@@H]5C=CCOC(=O)[C@@H]5[C@H]3C(=O)N(CCCCCCO)[C@@H]4C2=O)cc1 (stereo partly specified),-1.57 (inactive)

# Biological target: Streptavidin (Streptomyces avidinii) (UniProt P22629)
# Sequence (P22629 whole entry, looked up): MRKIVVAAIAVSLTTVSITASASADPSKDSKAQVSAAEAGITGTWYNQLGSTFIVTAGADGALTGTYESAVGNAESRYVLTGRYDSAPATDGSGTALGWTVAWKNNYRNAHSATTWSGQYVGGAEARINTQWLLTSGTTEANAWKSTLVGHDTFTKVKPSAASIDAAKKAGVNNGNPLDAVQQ
# Assay: compounds binding control protein streptavidin – biophysical, small-molecule microarray, 635/667 nm fluorescence, artefact control for SMM compound annotation, primary screen (AID 1147);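 also: signal reflects streptavidin binding to arrayed compounds as a control protein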
# Conditions: higher = more signal
row,Compound,composite z-score
1,COC(=O)[C@@]1(Cc2ccc(OC)cc2)[C@H]2c3cc(C(=O)N4CCCC4)n(CCc4ccc(O)c(O)c4)c3C[C@H]2CN1C(=O)c1ccccc1,0.27
2,CC(CO)N1C(=O)[C@@H]2C3C(=O)OCCC/C=C\[C@H]3OC23C=CCN(CCN2CCOCC2)C(=O)[C@@H]13 (stereo partly specified),-0.254
3,CC1CC/C=C\[C@H]2OC34C=CCN(Cn5nnc6ccccc65)C(=O)[C@H]3N(CCCCCO)C(=O)[C@@H]4C2C(=O)O1 (stereo partly specified),-1.76
4,COC(=O)C(CC#Cc1ccc2c(c1)[C@]1(C(=O)N2)[C@H](c2ccccc2OCCO)N2[C@H](c3ccccc3)[C@H](c3ccccc3)OC(=O)[C@H]2[C@@H]1C(N)=O)C(=O)OC,1.5
5,COC(=O)[C@@]1(Cc2ccc(OC)cc2)[C@H]2c3cc(C(=O)N4CCCC4)n(CCSCCO)c3C[C@H]2CN1C(=O)c1ccccc1,0.532
6,C=CC[C@@]1(C(=O)N2CCCCC2)N=C(c2ccc(OCCCO)cc2)O[C@@H]1c1ccccc1CN=[N+]=[N-],1.77
7,CCOC(=O)C1=C[C@@H](C(C)C)N(S(=O)(=O)c2ccc(C)cc2)[C@H]1c1ccccc1F,1.08
8,NC(=O)[C@@]1(Cc2ccccc2)N=C(c2ccc(OCCCO)cc2)O[C@H]1c1ccccc1,0.924
9,COc1cc2c(cc1O)C(c1cccs1)N(Cc1ccc([N+](=O)[O-])o1)CC2 (stereo unspecified),1.32
10,COCCCNC(=O)[C@@]1(Sc2ccc(C)cc2)CC(=O)N(Cc2ccccc2Cl)[C@@H]1c1ccc(CO)cc1,0.584
11,O=C1N(CCS(=O)(=O)c2ccccc2)c2ccccc2[C@@H]2OC(c3ccc(OCCCO)cc3)=N[C@]12Cc1ccccc1,0.14
12,[N-]=[N+]=Nc1ccccc1C[C@]1(C(=O)N2CCCCC2)COC(c2ccc(OCCCO)cc2)=N1,1.22
13,COc1ccc(CCNC(=O)[C@@]2(c3ccc([N+](=O)[O-])cc3)CC(=O)N(CC34CC5CC(CC(C5)C3)C4)[C@@H]2c2ccc(CO)cc2I)cc1,-0.0522
14,NCCCCCNC(=O)[C@H]1C[C@H]2C(=O)N3CCC[C@H]3C(=O)N2[C@H]1c1ccc(O)cc1,1.23
15,COCCCNC(=O)[C@@]1(CCS(=O)(=O)c2ccccc2)N=C(c2ccc(OCCCO)cc2)O[C@H]1c1ccccc1N=[N+]=[N-],0.985
16,COc1ccc([Si](C)(C)[C@@H]2[C@@H](CCn3cc(CCO)nn3)O[C@]3(C(=O)N(Cc4cccc(N5C(=O)c6cccc7cccc5c67)c4)c4ccccc43)[C@H]2C)cc1,0.942
17,O=C1OCCC/C=C\[C@H]2OC34C=CCN(c5ccc6ccccc6c5)C(=O)[C@H]3N(CCCCCO)C(=O)[C@@H]4C12 (stereo partly specified),-0.773
